Values without a mark were called inactive. Records with an inconclusive call do not appear. A call without a number means that no potency is given here. Calls of active or inactive are those of the source. Unless noted, the call rests on the fitted dose curve; in most records, active means well fitted curve in the direction sought with a large enough effect in the repeat runs; inconclusive means weak or mixed curves; inactive means no such curve, though single readings can be large; an effect the other way counts as inactive or inconclusive.
Legend:
[1] = qHTS assay to identify small molecule agonists of the sonic hedgehog signaling (Shh) pathway (AID 1259368; calls by dose curve;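 further: NIH/3T3-derived 3T3Gli1-Luc cells carrying a stable Gli1-driven firefly luciferase reporter; series mostly up to about 92 µM; nearly all actives have a fitted effect of over 15% in size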)
Summary of the method: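 3T3Gli1-Luc (NIH/3T3 clone, stable Gli1-Luc); 4 hr pre-incubation, then cpd in DMSO 24 hr, 37 C/5% CO2; luciferase reagent 30 min RT; luminescence.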

[2] = qHTS assay to identify small molecule antagonists of the sonic hedgehog signaling (Shh) pathway (AID 1259369; calls by dose curve; further: nearly all actives have a fitted effect of over 45% in size; further: potency means the concentration at half of the fitted maximal effect)
Summary of the method: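 3T3Gli1-Luc, conditioned-medium-stimulated, 24hr cpd, 37C/5% CO2; Gli1-driven firefly Luc luminescence after 30min RT with luciferase reagent. Cells plated 4hr before cpd.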

[3] = biological target: Estrogen receptor beta (Homo sapiens) (UniProt Q92731); assay: qHTS assay to identify small molecule agonists of the estrogen receptor beta (ER-beta) signaling pathway (AID 1259377; active means well fitted activation curve with a large enough effect in the signal ratio in the repeat runs, not every such curve was filed as active; the % refers to the signal ratio)
Sequence of Estrogen receptor beta (Homo sapiens) (Q92731 whole entry, looked up): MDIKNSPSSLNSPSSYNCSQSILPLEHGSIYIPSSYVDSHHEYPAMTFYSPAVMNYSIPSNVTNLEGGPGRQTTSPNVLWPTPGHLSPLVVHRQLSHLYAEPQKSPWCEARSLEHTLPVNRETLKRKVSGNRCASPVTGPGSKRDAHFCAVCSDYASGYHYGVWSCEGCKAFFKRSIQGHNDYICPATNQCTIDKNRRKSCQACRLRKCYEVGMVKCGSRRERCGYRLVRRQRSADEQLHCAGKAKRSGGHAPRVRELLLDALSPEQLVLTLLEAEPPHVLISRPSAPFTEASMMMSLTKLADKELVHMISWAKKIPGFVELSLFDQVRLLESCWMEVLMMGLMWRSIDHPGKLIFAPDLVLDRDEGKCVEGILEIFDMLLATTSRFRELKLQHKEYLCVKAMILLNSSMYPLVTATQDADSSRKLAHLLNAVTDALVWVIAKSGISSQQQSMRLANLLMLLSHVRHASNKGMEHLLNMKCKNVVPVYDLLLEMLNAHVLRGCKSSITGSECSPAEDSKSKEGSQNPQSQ
Summary of the method: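 qHTS in ER-beta-UAS-bla HEK293T cells: 6 hr settling, then 16 hr compound at 37C, then LiveBLAzer substrate 2 h at RT before fluorescence reading.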

[4] = biological target: Estrogen receptor beta (Homo sapiens) (UniProt Q92731); assay: qHTS assay to identify small molecule antagonists of the estrogen receptor beta (ER-beta) signaling pathway (AID 1259378; active means well fitted inhibition curve with a large enough effect in the signal ratio in the repeat runs, not every such curve was filed as active; the % refers to the signal ratio)
Summary of the method: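 ER-beta-UAS-bla HEK293T (GripTite) cells in 2% charcoal-stripped FBS medium were preincubated 6 hr at 37C, dosed with compound, then stimulated with 1 nM E2 (final) for 16 hr; beta-lactamase reporter read by B/G FRET fluorescence after 2 hr substrate loading.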

[5] = qHTS assay to identify small molecule agonists of the androgen receptor (AR) signaling pathway in the presence of an antagonist - cell viability counter screen (AID 1259379);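 further: MDA-kb2 human breast cancer cells carrying an MMTV luciferase reporter; series mostly up to about 92 µM; nearly all actives have a fitted effect of over 25% in size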
Summary of the method: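 Cells: MDA-kb2 (MMTV-luc, AR and GR elements), 3,000/well, 5 hr settle. Added: nilutamide 3.0uM final, then compounds (15 conc.). Incubation: 16 hr, 37C, no CO2. Read-out: CellTiter-Fluor, 1 hr, fluorescence.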

[6] = qHTS assay to identify small molecule agonists of the estrogen receptor beta (ER-beta) signaling pathway - cell viability counter screen (AID 1259380); further: nearly all actives have a fitted effect of over 30% in size
Summary of the method: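 HEK293T ER-beta-UAS-bla; 2% CS-FBS; 6 hr pre-plate, 16 hr cpd at 37C/5% CO2; LiveBLAzer read first, then CellTiter-Glo 30 min RT, luminescence.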

[7] = qHTS assay to identify small molecule antagonists of the estrogen receptor beta (ER-beta) signaling pathway - cell viability counter screen (AID 1259382); further: series mostly up to about 92 µM; nearly all actives have a fitted effect of over 55% in size
Summary of the method: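 Cells: ER-beta-UAS-bla HEK293T, 2,000/well, 2% CS-FBS, 6 hr settle. Cpd + E2 (1nM final), 16 hr, 37C/5% CO2. Bla FRET substrate 2 hr RT, then CellTiter-Glo 30 min RT, luminescence.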

[8] = qHTS assay to identify small molecule agonists or antagonists of the thyroid stimulating hormone receptor (TSHR) signaling pathway - wild type cell line counter screen (AID 1259384; calls by dose curve)
Summary of the method: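 Wild-type HEK293 cells were plated 18 h at 37 C/5% CO2, pin-dosed with compound plus Ro20-1724 medium, held 30 min at room temperature, then given cAMP-d2 and anti-cAMP-cryptate; fluorescence was read after 1 h. Fifteen concentrations, triplicate.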

[9] = biological target: Thyrotropin receptor (Homo sapiens) (UniProt P16473); assay: qHTS assay to identify small molecule antagonists of the thyroid stimulating hormone receptor (TSHR) signaling pathway (AID 1259385; calls by dose curve; further: nearly all actives have a fitted effect of over 20% in size)
Sequence of Thyrotropin receptor (Homo sapiens) (P16473 whole entry, looked up): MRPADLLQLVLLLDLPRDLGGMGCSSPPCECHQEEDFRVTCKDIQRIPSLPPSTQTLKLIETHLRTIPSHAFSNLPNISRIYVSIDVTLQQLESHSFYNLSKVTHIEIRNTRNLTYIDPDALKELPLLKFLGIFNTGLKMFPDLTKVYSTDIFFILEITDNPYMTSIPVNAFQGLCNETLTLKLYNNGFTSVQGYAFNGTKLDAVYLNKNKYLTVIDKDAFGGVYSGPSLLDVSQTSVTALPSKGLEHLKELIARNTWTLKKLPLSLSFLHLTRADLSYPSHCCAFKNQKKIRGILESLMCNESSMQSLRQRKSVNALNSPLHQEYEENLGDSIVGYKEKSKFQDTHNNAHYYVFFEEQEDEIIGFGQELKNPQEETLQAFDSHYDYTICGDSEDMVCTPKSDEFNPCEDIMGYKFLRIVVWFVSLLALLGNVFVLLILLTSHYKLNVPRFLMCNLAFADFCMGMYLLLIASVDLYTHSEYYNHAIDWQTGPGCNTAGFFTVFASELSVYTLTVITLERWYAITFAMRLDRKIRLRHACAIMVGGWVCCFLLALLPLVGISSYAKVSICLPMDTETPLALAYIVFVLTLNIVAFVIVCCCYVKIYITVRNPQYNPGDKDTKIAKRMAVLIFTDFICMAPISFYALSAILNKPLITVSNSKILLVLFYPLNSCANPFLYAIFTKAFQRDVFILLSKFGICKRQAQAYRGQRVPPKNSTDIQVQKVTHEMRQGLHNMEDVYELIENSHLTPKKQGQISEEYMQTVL
Summary of the method: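 TSHR-HEK293 cells were plated and held 18 h at 37C/5% CO2, then given compound plus Ro20-1724 and stimulated with TSH at 1.5 ng/mL final. After 30 min at room temperature, cAMP was detected with cAMP-d2/anti-cAMP-cryptate (1 h) by fluorescence.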

[10] = qHTS assay to identify small molecule agonists of the estrogen receptor alpha (ER-alpha) signaling pathway in the presence of an antagonist - cell viability counter screen (AID 1259386);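 further: series mostly up to about 92 µM; cells exposed to compounds for 22 h at 37 °C before the viability read; nearly all actives have a fitted effect of over 30% in size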
Summary of the method: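 VM7Luc4E2, stripped-serum pre-culture 5 d; 24hr plating; +ICI-182,780 10.0nM final; cpds 15 conc, 22hr, 37C/5% CO2; CellTiter-Fluor added at 21hr, fluorescence 1hr later.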

[11] = biological target: Progesterone receptor (Homo sapiens) (UniProt P06401); assay: qHTS assay to identify small molecule agonists of the progesterone receptor (PR) signaling pathway (AID 1346784; calls by dose curve; further: nearly all actives have a fitted effect of over 30% in size)
Sequence of Progesterone receptor (Homo sapiens) (P06401 whole entry, looked up): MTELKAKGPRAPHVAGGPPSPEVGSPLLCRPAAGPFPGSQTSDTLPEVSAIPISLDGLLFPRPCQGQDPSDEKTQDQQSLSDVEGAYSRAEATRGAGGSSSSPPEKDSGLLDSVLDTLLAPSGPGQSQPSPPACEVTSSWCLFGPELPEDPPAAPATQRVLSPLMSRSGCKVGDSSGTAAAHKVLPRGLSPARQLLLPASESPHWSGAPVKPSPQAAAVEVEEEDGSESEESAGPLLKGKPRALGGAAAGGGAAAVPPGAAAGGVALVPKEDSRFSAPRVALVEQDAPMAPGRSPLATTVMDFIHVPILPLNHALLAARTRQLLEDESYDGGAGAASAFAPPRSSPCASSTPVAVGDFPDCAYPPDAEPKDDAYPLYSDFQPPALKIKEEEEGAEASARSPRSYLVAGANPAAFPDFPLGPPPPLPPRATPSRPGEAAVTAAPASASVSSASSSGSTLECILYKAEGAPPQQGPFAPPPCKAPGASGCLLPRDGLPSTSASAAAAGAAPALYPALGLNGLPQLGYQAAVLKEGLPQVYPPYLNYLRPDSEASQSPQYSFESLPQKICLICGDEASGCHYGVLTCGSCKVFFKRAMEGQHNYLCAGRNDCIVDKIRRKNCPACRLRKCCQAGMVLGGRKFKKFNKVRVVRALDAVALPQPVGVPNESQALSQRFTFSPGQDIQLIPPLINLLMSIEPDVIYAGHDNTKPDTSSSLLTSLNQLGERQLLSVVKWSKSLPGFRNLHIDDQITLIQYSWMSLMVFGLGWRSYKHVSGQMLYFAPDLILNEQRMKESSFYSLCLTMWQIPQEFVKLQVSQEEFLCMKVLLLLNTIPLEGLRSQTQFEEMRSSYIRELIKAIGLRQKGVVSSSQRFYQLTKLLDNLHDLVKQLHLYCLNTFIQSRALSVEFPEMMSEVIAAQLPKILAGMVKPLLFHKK
Summary of the method: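 Fluorescence from LiveBLAzer B/G FRET substrate cleavage (2 hr, RT) reported PR activation in PR-UAS-bla HEK 293T cells treated 16 hr at 37C/5% CO2 with compounds; medium contained 2% charcoal-stripped FBS.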

[12] = biological target: Progesterone receptor (Homo sapiens) (UniProt P06401); assay: qHTS assay to identify small molecule antagonists of the progesterone receptor (PR) signaling pathway (AID 1346795; active means well fitted inhibition curve with a large enough effect in the signal ratio in the repeat runs, not every such curve was filed as active; the % refers to the signal ratio; further: potency means the concentration at half of the fitted maximal effect)
Summary of the method: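 Fluorescence intensity measured 2 hr after adding beta-lactamase FRET substrate to PR-UAS-bla HEK293T cells that had been co-treated 16 hr with compound and 1 nM R5020 (final concentration) in 2% charcoal-stripped FBS.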

[13] = qHTS assay to identify small molecule antagonists of the progesterone receptor (PR) signaling pathway - cell viability counter screen (AID 1346798); further: series mostly up to about 92 µM; nearly all actives have a fitted effect of over 50% in size
Summary of the method: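 CellTiter-Glo luminescence; PR-UAS-bla HEK293T, 3,000 cells/well; compound + R5020, 16 hr, 37C/5% CO2; 30 min RT before read.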

[14] = qHTS assay to identify small molecule agonists of the progesterone receptor (PR) signaling pathway - cell viability counter screen (AID 1346799; calls by dose curve; further: nearly all actives have a fitted effect of over 45% in size)
Summary of the method: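 In parallel with the beta-lactamase readout, cytotoxicity toward PR-UAS-bla HEK293T cells was measured by CellTiter-Glo luminescence following 16 hr compound incubation in 2% charcoal-stripped FBS medium.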

[15] = qHTS assay to identify small molecule antagonists of the TGF-beta/Smad signaling pathway - cell viability counter screen (AID 1346824); further: nearly all actives have a fitted effect of over 50% in size
Summary of the method: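 SBE-bla HEK 293T cells were plated overnight at 37 C, then given compounds in DMSO plus TGF-beta1 (added as 0.25 ng/mL solution) for 5 hr. After the bla read, CellTiter-Glo was added to the same wells and luminescence read after 30 min at room temperature.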

[16] = qHTS assay to identify small molecule agonists of the TGF-beta/Smad signaling pathway - cell viability counter screen (AID 1346829); further: top concentration of the series differs between compounds; nearly all actives have a fitted effect of over 45% in size
Summary of the method: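 Compound-treated SBE-bla HEK 293T cells (5 hr, 37 C) were assessed for viability with CellTiter-Glo in parallel with the reporter read.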

[17] = qHTS assay to identify small molecule agonists of the TGF-beta/Smad signaling pathway (AID 1346859; active means well fitted activation curve with a large enough effect in the signal ratio in the repeat runs, not every such curve was filed as active; the % refers to the signal ratio; further: series mostly up to about 77 µM)
Summary of the method: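 After overnight seeding, SBE-bla HEK 293T cells are dosed with compounds in DMSO and kept 5 hr at 37 C, 5% CO2. LiveBLAzer-type FRET substrate is then applied for 2 hr at room temperature.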

[18] = biological target: Thyrotropin-releasing hormone receptor (Homo sapiens) (UniProt P34981); assay: qHTS assay to identify small molecule antagonists of the thyrotropin-releasing hormone receptor (TRHR) signaling pathway (AID 1346877; active means well fitted inhibition curve with a large enough effect in the repeat runs, not every such curve was filed as active; further: series mostly up to about 51 µM)
Sequence of Thyrotropin-releasing hormone receptor (Homo sapiens) (P34981 whole entry, looked up): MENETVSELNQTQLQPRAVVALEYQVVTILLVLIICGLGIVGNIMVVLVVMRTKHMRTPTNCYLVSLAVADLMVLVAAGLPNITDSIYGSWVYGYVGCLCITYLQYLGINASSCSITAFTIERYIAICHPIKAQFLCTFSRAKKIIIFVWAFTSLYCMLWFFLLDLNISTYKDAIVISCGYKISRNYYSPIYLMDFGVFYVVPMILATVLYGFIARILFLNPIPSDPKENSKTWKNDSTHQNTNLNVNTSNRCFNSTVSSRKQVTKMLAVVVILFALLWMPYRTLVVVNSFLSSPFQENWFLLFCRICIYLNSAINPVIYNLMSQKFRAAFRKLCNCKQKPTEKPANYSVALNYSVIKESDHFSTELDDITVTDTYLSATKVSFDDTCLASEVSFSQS
Summary of the method: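 Intracellular calcium fluorescence, read kinetically every second over 3 min, reports TRH-evoked signalling in HEK293 cells carrying TRHR. Test compounds were added 5 min ahead of a 1 nM TRH challenge.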

[19] = biological target: Estrogen receptor (Homo sapiens) (UniProt P03372); assay: qHTS assay to identify small molecule agonists of the estrogen receptor alpha (ER-alpha) signaling pathway in the presence of an antagonist (AID 1259383; calls by dose curve; further: top concentration of the series differs between compounds; nearly all actives have a fitted effect of over 15% in size)
Sequence of Estrogen receptor (Homo sapiens) (P03372 whole entry, looked up): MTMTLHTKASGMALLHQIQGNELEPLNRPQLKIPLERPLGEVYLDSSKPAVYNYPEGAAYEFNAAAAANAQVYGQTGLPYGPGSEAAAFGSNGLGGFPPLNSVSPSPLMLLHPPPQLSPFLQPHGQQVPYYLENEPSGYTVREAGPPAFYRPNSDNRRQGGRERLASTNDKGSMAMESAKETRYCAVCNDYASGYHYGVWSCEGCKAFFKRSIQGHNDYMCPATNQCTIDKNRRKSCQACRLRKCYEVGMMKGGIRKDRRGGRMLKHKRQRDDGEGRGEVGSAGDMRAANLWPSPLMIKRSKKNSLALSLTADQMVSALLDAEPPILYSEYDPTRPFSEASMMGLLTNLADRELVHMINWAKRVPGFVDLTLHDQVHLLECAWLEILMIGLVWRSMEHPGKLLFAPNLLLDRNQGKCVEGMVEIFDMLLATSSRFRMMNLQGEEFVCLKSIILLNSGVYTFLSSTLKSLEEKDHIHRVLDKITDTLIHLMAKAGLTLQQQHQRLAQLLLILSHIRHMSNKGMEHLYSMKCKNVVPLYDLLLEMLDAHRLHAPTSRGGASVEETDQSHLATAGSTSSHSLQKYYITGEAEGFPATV
Summary of the method: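 VM7Luc4E2, endog. ER-alpha + 4×ERE-luc; charcoal-stripped FBS, phenol red-free, 5 d; 24hr plating; +10.0nM ICI-182,780 (final); cpds 15 conc, 22hr, 37C/5% CO2; ONE-Glo luminescence.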

SMILES | Potency [1] | Potency [2] | outcome [3] | Potency [4] | Potency [5] | Potency [6] | outcome [7] | outcome [8] | Potency [9] | Potency [10] | Potency [11] | Potency [12] | Potency [13] | Potency [14] | outcome [15] | outcome [16] | outcome [17] | outcome [18] | Potency [19]
Cc1c(N)cccc1N | inactive | inactive | inactive | inactive | inactive | inactive | inactive | inactive | inactive | inactive | inactive | inactive | inactive | inactive | inactive | inactive | inactive | inactive | 
CC(C)(C)C1CCCCC1=O (stereo not drawn) | inactive | inactive | inactive | inactive | inactive | inactive | inactive |  |  | inactive | inactive | inactive | inactive | inactive |  | inactive | inactive | inactive | inactive
Cc1c[nH]c(=S)[nH]c1=O | inactive | inactive | inactive | inactive | inactive | inactive | inactive |  |  | inactive | inactive |  | inactive | inactive | inactive | inactive | inactive |  | inactive
O=C(CCCl)NCc1ccccc1 | inactive | inactive | inactive | inactive | inactive | inactive |  | inactive | inactive | inactive | inactive | inactive | inactive | inactive | inactive |  | inactive | inactive | inactive
Oc1ccccc1F | inactive | inactive | inactive | inactive | inactive | inactive |  | inactive | inactive | inactive | inactive | inactive | inactive | inactive | inactive | inactive | inactive | inactive | inactive
COc1cc2c(cc1N)oc1ccccc12 | inactive | 27.9 µM (active) | inactive | inactive | inactive | inactive | inactive |  |  | inactive | inactive |  | inactive |  | inactive |  | inactive | inactive | 
O=C1N(c2ccccc2)c2ccccc2C1(Cc1ccncc1)Cc1ccncc1 | inactive | inactive | inactive | inactive | inactive | inactive | inactive |  |  | inactive | inactive |  | inactive | inactive | inactive | inactive | inactive | inactive | inactive
NC(=O)Cc1cccc(C(=O)c2ccccc2)c1N | inactive | inactive | inactive | inactive | inactive | inactive |  |  |  | inactive | inactive | inactive | inactive |  | inactive | inactive | inactive |  | 
CN1CCC[C@@H]1Cc1c[nH]c2ccc(CCS(=O)(=O)c3ccccc3)cc12 | inactive | 13.3 µM (active) | inactive | inactive | inactive | inactive | inactive | inactive | inactive | inactive | inactive | inactive | inactive | inactive | inactive | inactive | inactive | inactive | 
COC(=O)c1ccc(OC)cc1 | inactive | inactive | inactive | inactive | inactive | inactive | inactive | inactive | inactive | inactive | inactive | inactive |  | inactive | inactive | inactive | inactive |  | 
NCCC(O)(P(=O)(O)O)P(=O)(O)O | inactive | inactive | inactive | inactive | inactive | inactive |  | inactive | inactive | inactive | inactive | inactive | inactive | inactive | inactive |  | inactive |  | 
Cc1ccc(C=O)s1 | inactive | 48.6 µM (active) | inactive | inactive | inactive | inactive | inactive |  |  | inactive | inactive | inactive | inactive |  | inactive | inactive | inactive | inactive | 
C=Cc1ccccc1 | inactive | inactive | inactive | inactive | inactive | inactive | inactive |  |  | inactive | inactive | inactive | inactive | inactive |  | inactive | inactive |  | inactive
CN1CCN(C2=Nc3ccccc3Oc3ccc(Cl)cc32)CC1 | inactive | 6.68 µM (active) | inactive | inactive | inactive | inactive | inactive | inactive |  | inactive | inactive | 26.6 µM (active) | inactive | inactive | inactive | inactive |  |  | inactive
CC(=O)Oc1cc(C(C)C)c(OCCN(C)C)cc1C | inactive | inactive | inactive | inactive | inactive | inactive |  | inactive | inactive | inactive | inactive | inactive | inactive | inactive | inactive |  | inactive | inactive | 
CC1(C)S[C@@H]2[C@H](NC(=O)C(C(=O)O)c3ccccc3)C(=O)N2[C@H]1C(=O)O (stereo partly drawn) | inactive | inactive | inactive | inactive | inactive | inactive | inactive |  |  | inactive | inactive |  | inactive | inactive | inactive |  | inactive | inactive | 
CCCCCCCCOC(=O)CCCCCCCCC(=O)OCCCCCCCC | inactive | inactive | inactive | inactive | inactive | inactive | inactive |  |  | inactive | inactive | inactive | inactive | inactive | inactive | inactive | inactive | inactive | inactive
